Data published in PubChem BioAssay.
Activity calls are given as the source filed them.

Assays:
Albumin (Bos taurus) = Albumin (Bos taurus) (UniProt P02769); experiment: bovine serum albumin binders on microarray, profiling panel, artefact control for SMM control protein annotation, biochemical, small-molecule microarray, Alexa647 label, 635/667 nm fluorescence (AID 1118); conditions: BSA-A647 binding, fluorescence 635 nm, higher = more signal;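 also: score merges 667 nm emission intensity and signal-to-noise per printed compound spot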
Chain of Albumin (Bos taurus) (P02769 whole entry, looked up): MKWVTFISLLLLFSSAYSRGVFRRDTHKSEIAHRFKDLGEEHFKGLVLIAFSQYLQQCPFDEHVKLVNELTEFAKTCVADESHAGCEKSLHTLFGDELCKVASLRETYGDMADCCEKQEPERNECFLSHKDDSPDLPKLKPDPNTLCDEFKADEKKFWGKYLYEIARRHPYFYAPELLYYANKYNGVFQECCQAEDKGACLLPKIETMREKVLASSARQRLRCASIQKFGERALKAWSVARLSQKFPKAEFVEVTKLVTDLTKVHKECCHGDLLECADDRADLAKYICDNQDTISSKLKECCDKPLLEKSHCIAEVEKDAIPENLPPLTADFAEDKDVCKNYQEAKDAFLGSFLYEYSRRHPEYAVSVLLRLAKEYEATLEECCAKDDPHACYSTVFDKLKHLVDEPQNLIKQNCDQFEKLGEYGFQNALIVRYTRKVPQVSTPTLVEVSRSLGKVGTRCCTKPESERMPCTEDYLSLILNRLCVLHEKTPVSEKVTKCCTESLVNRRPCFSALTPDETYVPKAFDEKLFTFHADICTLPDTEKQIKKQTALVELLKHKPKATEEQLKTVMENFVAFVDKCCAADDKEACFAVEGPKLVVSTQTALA

[1] = small-molecule microarray binders of probe aXIP, primary screen, biochemical, NeuroSMM set, 635/667 nm fluorescence (AID 1119); conditions: higher = more signal, called active from +8 up or from −8 down;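 also: probe is the protein aXip251-270 applied at 1 µg/mL to compound-printed slides; binding of probe to printed compounds measured as 667 nm fluorescence plus signal to noise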
[2] = small-molecule binders of probe aNOTCH3, primary screen, biochemical, small-molecule microarray, 635/667 nm fluorescence (AID 1120); conditions: higher = more signal;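 also: probe is a biotin-tagged antibody raised against NOTCH3 rather than NOTCH3 protein; score merges spot fluorescence near 667 nm with spot signal to noise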
[3] = small-molecule binders of probe aNOTCH2, primary screen, biochemical, small-molecule microarray, 635/667 nm fluorescence (AID 1121); conditions: higher = more signal;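 also: score merges feature fluorescence read at 667 nm with its signal to noise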
[4] = target: Carbonic anhydrase 2 (Homo sapiens) (UniProt P00918); experiment: CAII small-molecule binders, profiling panel, biochemical, small-molecule microarray, Alexa647-labelled CAII (AID 1122); conditions: CAII-A647 binding fluorescence, higher = more signal
[5] = COS7 lysate on small-molecule microarray, probe aHis, 635 nm (AID 1123); conditions: COS7 cell lysate, fluorescence, higher = more signal;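 also: z-score combines 667nm fluorescence intensity with signal-to-noise per printed compound spot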
[6] = compound binding in COS7 lysate, probe aLAP1, primary screen, cell lysate, small-molecule microarray (AID 1124); conditions: probe aLAP1, fluorescence, higher = more signal;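 also: lysate comes from COS7 cells expressing LAP1 and is applied at 0.3 µg/mL; score merges spot fluorescence near 667 nm with signal-to-noise over triplicate slides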
Sam68 (KHDRBS1) = experiment: Sam68 small-molecule binders, primary screen, biochemical, small-molecule microarray, 635 nm fluorescence (AID 1125); conditions: small-molecule microarray binding, higher = more signal;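 also: score merges 667 nm channel intensity with signal to noise over triplicate slides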
[7] = test system: Chordin-like protein 2 (CHRDL2); experiment: CHRDL2 small-molecule binders, primary screen, biochemical, small-molecule microarray, 635 nm fluorescence (AID 1126); conditions: small-molecule microarray binding, fluorescence 635 nm; higher = more signal;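 also: printed compound slides probed with Chrdl2 protein at 4 µg/mL for 1 h at 4 C; score merges 667 nm emission intensity with signal to noise over three replicate slides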
[8] = target: Concanavalin-A (Canavalia ensiformis) (UniProt P02866); experiment: ConA small-molecule binders, primary screen, artefact control for SMM control protein annotation, biochemical, small-molecule microarray, Alexa647 label, 635 nm (AID 1127); conditions: ConA-A647 binding fluorescence, higher = more signal;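 also: z combines 667 nm emission intensity with signal-to-noise across three replicate slides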
Chain of Concanavalin-A (Canavalia ensiformis) (P02866 whole entry, looked up): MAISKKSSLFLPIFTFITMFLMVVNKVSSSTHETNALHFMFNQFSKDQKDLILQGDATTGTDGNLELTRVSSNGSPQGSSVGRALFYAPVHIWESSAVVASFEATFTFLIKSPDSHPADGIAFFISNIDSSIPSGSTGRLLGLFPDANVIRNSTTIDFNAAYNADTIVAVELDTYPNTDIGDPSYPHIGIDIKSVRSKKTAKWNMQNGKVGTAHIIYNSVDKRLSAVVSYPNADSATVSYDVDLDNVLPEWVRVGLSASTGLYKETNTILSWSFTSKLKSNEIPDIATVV

Structure (SMILES) | composite z-score (Albumin (Bos taurus)) | composite Z-score [1] | composite z-score [2] | composite z-score [3] | composite z-score [4] | composite z-score [5] | composite z-score [6] | composite z-score (Sam68 (KHDRBS1)) | composite z-score [7] | composite z-score [8]
COCCOC(=O)N1C(=O)[C@@]2(c3cc(C#CCC(C(=O)OC)C(=O)OC)ccc31)[C@H](C(=O)N1CCN(c3ncccn3)CC1)[C@H]1C(=O)O[C@H](c3ccccc3)[C@H](c3ccccc3)N1[C@@H]2c1ccccc1OCCO | -0.503 | -0.444 (inactive) | 0.176 | -0.147 | 0.347 | 0.928 | 0.698 | 1.29 | 1.09 | 1.13
COc1ccc(C#Cc2ccc3c(c2)[C@]2(C(=O)N3)[C@H](C(=O)Nc3nc4ccccc4s3)[C@H]3C(=O)O[C@H](c4ccccc4)[C@H](c4ccccc4)N3[C@@H]2c2ccc(O)cc2)cc1 | 0.835 | 0.257 (inactive) | 1.29 | 0.158 | 0.406 | 2.65 | 0.641 | 1.31 | 0.172 | 1.12
COc1cc2c(cc1O)C(c1cccs1)N(C)CC2 (stereo not given) | 0.393 | -0.0667 (inactive) | -0.28 | -0.182 | 0.311 | 0.0056 | -0.465 | -1.2 | -0.231 | -1.2
C=CCOC(=O)[C@H]1[C@@H]2C(=O)O[C@@H](c3ccccc3)[C@@H](c3ccccc3)N2[C@@H](c2ccc(OCCOC(=O)[C@H]3C[C@H]4C(=O)N[C@@H](CCCCNC(C)=O)C(=O)N4[C@H]3c3ccc(O)cc3)cc2)[C@]12C(=O)Nc1ccc(I)cc12 | -0.0312 | 0.745 (inactive) | 0.0876 | -0.147 | 0.253 | 0.837 | 0.0563 | 1.22 | 1.25 | 1.09
COc1ccc([Si](C)(C)[C@H]2[C@H](CC(=O)N3Cc4ccccc4C[C@H]3CO)O[C@@]3(C(=O)N(Cc4cccc(N5CCC5=O)c4)c4ccccc43)[C@@H]2C)cc1 | -0.606 | 0.923 (inactive) | -0.0003 | -0.14 | 0.584 | 1.4 | 0.0972 | 1.2 | 1.21 | 0.64
O=C(CS)NCCCCCCNC(=O)[C@@H]1C[C@@H]2C(=O)NCC(=O)N2[C@@H]1c1cccc(OCCO)c1 | -0.607 | 0.359 (inactive) | -0.446 | -0.398 | 0.679 | 2.91 | 0.71 | 0.318 | 0.26 | 0.625
CN(C)C(=O)[C@@]1(CCS(=O)(=O)c2ccccc2)COC(c2ccc(OCCCO)cc2)=N1 | 0.401 | 0.319 (inactive) | 0.125 | -0.0406 | 0.813 | 2.28 | 0.441 | 0.203 | -0.466 | 0.469
C=CCNC(=O)[C@@H]1[C@H]2C(=O)O[C@H](c3ccccc3)[C@H](c3ccccc3)N2[C@H](c2ccc(OCCO)cc2)[C@@]12C(=O)Nc1ccc(C#CCC(C(=O)OC)C(=O)OC)cc12 | 0.64 | 0.788 (inactive) | 0.277 | 0.0302 | 0.641 | 2 | 0.978 | 1.29 | 0.392 | 1.16
C[N+](C)(C)CCCCCCNC(=O)[C@@H]1C[C@@H]2C(=O)N[C@@H](Cc3ccccc3)C(=O)N2[C@@H]1c1cccc(OCCO)c1 | 0.358 | 0.6 (inactive) | 0.0628 | -0.132 | 0.668 | 1.59 | 0.591 | 1.05 | 1.27 | 0.622
C#C[C@H](O[Si](C#Cc1ccc(Oc2ccccc2)cc1)(C(C)C)C(C)C)c1ccccc1 | 0.687 | 0.29 (inactive) | 0.0122 | -0.0057 | 0.695 | 0.45 | 0.484 | 0.99 | 0.662 | 0.971
COC(=O)[C@@]1(Cc2ccc(OC)cc2)[C@H]2c3cc(C(=O)N(C)C)n(CCc4ccccn4)c3C[C@H]2CN1C(=O)c1ccccc1 | 0.928 | -0.0712 (inactive) | 1.28 | 0.689 | 0.461 | 1.06 | 0.272 | 0.221 | -0.764 | -0.138
CC(C)C(=C=CC[C@@H](O)c1ccc(OCCO)cc1)C[C@@H](O)c1ccccn1 | -0.363 | 1.24 (inactive) | 0.0553 | -0.13 | 0.368 | -0.0995 | 0.33 | 0.726 | 1.38 | 0.817
CN1C(=O)C2C=CC(C(O)C3CC=CCC3)N(N(c3ccccc3)c3ccccc3)C2C1=O (stereo not given) | -0.197 | 0.0007 (inactive) | 0.0715 | 0.19 | -0.287 | -0.202 | 0.52 | -1.25 | 0.774 | -0.372
COc1cc2c(cc1O)C(C1CC1)N(Cc1sc3ccccc3c1Cl)CC2 (stereo not given) | 0.718 | -0.909 (inactive) | -0.152 | -0.0984 | 0.76 | 2.69 | 0.862 | 0.888 | 0.185 | 0.0387
